# Source: PubChem BioAssay AID449762 (Southern Research Specialized Biocontainment Screening …, 2010)
# Hit rate of the full screen: of about 330,000 compounds, about 1,900 (0.58%) were called active. Another 4% or so got no clear call; they are omitted. Only a sample is shown. Measured potencies and affinities stand elsewhere. Unmarked numbers belong to inactive results. Rule as the data show it: inconclusive = inhibition above about 70% without an active follow-up result; inactive = below that.
# Experiment: M. tuberculosis growth inhibition, HTS (AID 449762);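 also: bacterial growth assessed after seven days of incubation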
# Details: M. tuberculosis H37Rv growth inhibition, 7H9 media; at 25 µM; active compounds read high
row,SMILES,inhibition
1,COc1ccc(Cc2nc3ccc(C(=O)N(C)C(C)c4nccs4)cc3o2)cc1 (stereo unspecified),1.57%
2,COc1ccc(-c2ccc([C@H]3[C@H]4C=CC[C@@H](C)[C@@H]4C(=O)N3Cc3ccccc3)c(F)c2)cc1C,-3.73%
3,CCC(C)n1ncn(-c2ccc(N3CCN(c4ccc(OCC5COC(Cn6cncn6)(c6ccc(Cl)cc6Cl)O5)cc4)CC3)cc2)c1=O (stereo unspecified),-3.37%
4,CC1(c2ccc(Cl)cc2Cl)OCC(Cn2ccnc2)O1 (stereo unspecified),-2.41%
5,FC(F)(F)c1cc(N2CCNCC2)c2ccccc2n1,4.5%
6,COc1ccc2cc(S(=O)(=O)NCc3cccnc3)ccc2c1,-6.19%
7,c1ccc(OCc2nnc(-c3ccccc3)o2)cc1,3.84%
8,Oc1ccccc1-c1nnc(COc2ccc(Cl)cc2Cl)o1,2.32%
9,Cc1ccccc1C(=O)Nc1cccc(-c2cn3ccccc3n2)c1,35.7%
10,Cc1nnc(NC(=O)CCC(=O)NC2CCCCCCC2)s1,2.33%
11,O=C(O)CCC(=O)Nc1nnc(C(F)(F)F)s1,5.81%
12,CC(=O)c1cccc(S(=O)(=O)NCCC(=O)NC2CCCCCC2)c1,2.95%
13,CCN(CC)S(=O)(=O)c1ccc(NC(=O)c2ccc(Sc3nncn3C)c([N+](=O)[O-])c2)cc1,3.9%
14,COCCn1c(O)c(/C=N/NC(=O)CSC(=S)N2CCCC2)c(=O)[nH]c1=S,-6.24%
15,CCOc1ccccc1NC(=O)C1CCCN(c2c(CC)c(C)nc3ncnn23)C1 (stereo unspecified),3.2%
16,CCN(c1cccc(C)c1)S(=O)(=O)c1nnc(NC(=O)c2ccco2)s1,-5.15%
17,CC(C)Cn1c2c(c(O)c(C(=O)Nc3nccs3)c1=O)CCCC2,8.72%
18,Cc1csc(NC(=O)c2c(O)c3c(n(CC(C)C)c2=O)CCCC3)n1,65.9%
19,CC(=C1C(=O)c2ccccc2C1=O)N1CCN(c2ccc(F)cc2)CC1,-0.18%
20,O=C(O)c1ccccc1SSc1ccccc1C(=O)O,-0.04%
21,CCC(Sc1ccccc1C(=O)O)C(=O)O (stereo unspecified),5.4%
22,COc1ccc(CN2CCN(Cc3cccc(Oc4ccccc4)c3)CC2)c(OC)c1OC,22.7%
23,Cn1c(C(=O)N2CCCC(C(=O)NCCCSC3CCCCC3)C2)cc2sccc21 (stereo unspecified),67.2%
24,Cc1cc(C)n2nc(N)c(N=Nc3ccc4c(c3)OCO4)c2n1,1.48%
25,Cc1cc(C)n2nc(N)c(N=Nc3ccc(Cl)cc3)c2n1,5.04%
26,CC(C)CNC(=S)N(CCN(C)C)Cc1cc2cc3c(cc2[nH]c1=O)OCCO3,-7.36%

row,SMILES,inhibition
1,COc1ccc(OC)c(NC(=O)CSc2nncc(=O)n2N)c1,-3.14%
2,CC(=O)N1CC(C)Sc2ccc(S(=O)(=O)NC3CCCCC3)cc21 (stereo unspecified),0.78%
3,NC(=O)NCC(=O)N1CCC(C(O)(c2ccccc2)c2ccccc2)CC1,-4.38%
4,COc1ccc(Cc2nnc(SCC(=O)N3CCc4ccccc4C3)o2)cc1,-4.27%
5,COc1ccc(-c2nnc(SCC(=O)N3CCCC3)o2)cc1,-2.88%
6,Cc1cccc(C)c1OCCOC(=O)c1cccc(S(=O)(=O)N2CCOCC2)c1,-2.97%
7,COc1cccc(C(=O)OCC(=O)N2CCc3ccccc3C2)c1OC,-0.41%
8,Cc1cccc(C(=O)OCC(=O)N2CCCCCC2)c1O,20.7%
9,COc1ccccc1N1CCN(S(=O)(=O)c2ccc(Br)s2)CC1,-5.24%
10,Cn1nc(C(C)(C)C)cc1NC(=O)Nc1ccc(Cl)cc1,6.33%
11,Cc1c(Cl)cccc1NC(=O)Nc1cc(C(C)(C)C)nn1C,2.96%
12,CC(C)c1ccc(OCC(O)CNC(C)c2ccccc2)cc1 (stereo unspecified),15.1%
13,COc1ccc(OCC(O)CNC(C)c2ccccc2)cc1 (stereo unspecified),-6.83%
14,C[C@H](NC(=O)C1CC(=O)N(c2ccc3c(c2)OCCO3)C1)C(=O)NCc1ccco1 (stereo partly specified),0.57%
15,Cc1ccc(-n2nc3c(N4CCC(C(=O)NCCc5ccccc5C)CC4)nnc(C)c3c2C)cc1,5.89%
16,COc1ccc(-n2nc3c(N4CCC(C(=O)NCc5ccccc5C)CC4)nnc(C)c3c2C)cc1,8.33%
17,COC(CNC(=O)CNC(=S)N(CCCN1CCOCC1)Cc1cccs1)OC,12.5%
18,Cc1nc(Nc2ccc(Br)cc2Br)c([N+](=O)[O-])c(=O)[nH]1,0.85%
19,Cc1sc2ncnc(Sc3nc4ccccc4s3)c2c1C,-4.93%
20,CCc1cc2c(Sc3nc4ccccc4s3)ncnc2s1,11.1%
21,Cc1nc(-c2ccc(S(=O)(=O)Oc3ccccc3Cl)s2)cs1,4.35%
22,O=C(COc1ccc(S(=O)(=O)N2CCOCC2)cc1)N1CCCCCC1,-3.92%
23,COc1ccccc1-c1cc(C(=O)N2CCN(c3ccccc3)CC2)no1,-4.77%
24,COc1ccc(NS(=O)(=O)c2ccc(C)c(C(=O)NNC(=O)c3ccccc3O)c2)cc1,5.14%
25,CC(C)(C)c1ccc(C(=O)N2CCN(Cc3ccccc3)CC2)cc1,4.6%
